Test results: PubChem BioAssay (Tox21)
Records with an inconclusive call do not appear. A call without a number means that no potency is given here. Values without a mark were called inactive. Activity calls are given as the source filed them. Unless noted, calls follow the shape of the dose curve; as a rule, active = well fitted curve in the direction sought with a large enough effect in the repeat runs; inconclusive = weak or mixed curves; inactive = no such curve, though single readings can be large; an effect the other way counts as inactive or inconclusive.

How the values were obtained:
[1] = qHTS assay to identify small molecule agonists of the peroxisome proliferator-activated receptor delta (PPARd) signaling pathway - cell viability counter screen (AID 743211); also: nearly all actives have a fitted effect of over 55% in size
Outline: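 PPARd-bla HEK293H cells (UAS-beta-lactamase reporter) were treated with compounds for 17 h at 37 C. Viability was then read in the same wells by CellTiter-Glo luminescence after 30 min at room temperature.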

[2] = biological target: Peroxisome proliferator-activated receptor delta (Homo sapiens) (UniProt Q03181); experiment: qHTS assay to identify small molecule agonists of the peroxisome proliferator-activated receptor delta (PPARd) signaling pathway (AID 743212; calls by dose curve)
Chain of Peroxisome proliferator-activated receptor delta (Homo sapiens) (Q03181 whole entry, looked up): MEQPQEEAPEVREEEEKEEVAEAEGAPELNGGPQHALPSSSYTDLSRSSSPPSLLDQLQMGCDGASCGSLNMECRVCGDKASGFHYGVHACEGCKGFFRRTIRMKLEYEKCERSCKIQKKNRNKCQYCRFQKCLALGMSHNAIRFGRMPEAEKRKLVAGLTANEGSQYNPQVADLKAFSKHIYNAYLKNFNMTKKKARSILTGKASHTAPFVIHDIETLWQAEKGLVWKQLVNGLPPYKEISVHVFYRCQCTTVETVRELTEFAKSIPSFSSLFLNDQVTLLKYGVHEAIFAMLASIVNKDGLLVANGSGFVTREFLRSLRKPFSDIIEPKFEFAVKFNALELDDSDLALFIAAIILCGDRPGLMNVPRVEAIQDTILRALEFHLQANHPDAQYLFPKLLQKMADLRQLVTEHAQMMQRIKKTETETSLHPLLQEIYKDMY
Outline: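 HEK293H UAS-bla reporter cells, human PPARd system; compounds delivered in DMSO after 5 h plating, then at 37 C. Beta-lactamase FRET read, 2 h RT substrate step.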

[3] = qHTS assay to identify small molecule antagonists of the peroxisome proliferator-activated receptor delta (PPARd) signaling pathway - cell viability counter screen (AID 743213); also: nearly all actives have a fitted effect of over 50% in size
Outline: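 Same-well viability: cells pre-incubated 5 h, dosed with compound plus 300 nM L165041, kept 17 h at 37 C, FRET substrate 2 h RT, then CellTiter-Glo 30 min RT and luminescence.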

[4] = biological target: Peroxisome proliferator-activated receptor delta (Homo sapiens) (UniProt Q03181); experiment: qHTS assay to identify small molecule antagonists of the peroxisome proliferator-activated receptor delta (PPARd) signaling pathway (AID 743215; active = well fitted inhibition curve with a large enough effect in the signal ratio in the repeat runs, not every such curve was filed as active; the % refers to the signal ratio;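 also: cells stimulated with agonist L165041 at 300 nM final during compound exposure; series mostly up to about 62 µM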)
Outline: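 Antagonist-mode beta-lactamase reporter screen: HEK293H cells with UAS-bla under PPARd control, stimulated by 300 nM L165041 (final) alongside test compound for 17 h at 37 C, then FRET fluorescence after 2 h substrate incubation.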

[5] = qHTS assay to identify small molecule agonists of the farnesoid-X-receptor (FXR) signaling pathway - cell viability counter screen (AID 743218); also: nearly all actives have a fitted effect of over 45% in size; also: potency is read from the fitted curve at half-maximal effect
Outline: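 In GeneBLAzer FXR-UAS-bla HEK 293T cells, compounds act for 16 h at 37 C. Cell viability is then scored in the reporter wells by CellTiter-Glo, 30 min at RT, luminescence.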

[6] = qHTS assay to identify small molecule antagonists of the farnesoid-X-receptor (FXR) signaling pathway - cell viability counter screen (AID 743221; active = well fitted cell-killing curve with a large enough effect in the repeat runs, not every such curve was filed as active; also: nearly all actives have a fitted effect of over 50% in size; also: potency is read from the fitted curve at half-maximal effect)
Outline: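 FXR-UAS-bla HEK 293T cells were treated with test compounds plus chenodeoxycholic acid (50 uM final) for 16 h at 37 C. Cell viability in the same wells was then read as CellTiter-Glo luminescence after 30 min at room temperature.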

[7] = biological target: Vitamin D3 receptor (Homo sapiens) (UniProt P11473); experiment: qHTS assay to identify small molecule agonists of the vitamin D receptor (VDR) signaling pathway (AID 743222; calls by dose curve)
Chain of Vitamin D3 receptor (Homo sapiens) (P11473 whole entry, looked up): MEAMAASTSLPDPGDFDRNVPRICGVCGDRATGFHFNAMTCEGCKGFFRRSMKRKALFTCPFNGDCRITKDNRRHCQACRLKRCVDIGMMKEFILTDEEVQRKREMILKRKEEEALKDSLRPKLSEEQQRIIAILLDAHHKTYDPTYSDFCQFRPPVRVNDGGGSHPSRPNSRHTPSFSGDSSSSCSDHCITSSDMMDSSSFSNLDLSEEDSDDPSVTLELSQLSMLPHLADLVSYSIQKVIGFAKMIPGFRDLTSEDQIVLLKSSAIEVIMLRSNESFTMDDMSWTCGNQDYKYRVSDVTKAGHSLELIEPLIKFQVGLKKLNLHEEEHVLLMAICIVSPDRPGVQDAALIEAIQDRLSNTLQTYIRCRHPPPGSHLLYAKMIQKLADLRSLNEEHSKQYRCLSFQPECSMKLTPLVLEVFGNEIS
Outline: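 Agonist activity measured in VDR-bla reporter cells. Exposure 16 h, 37C, 5% CO2; detection by B/G FRET substrate, 2 h RT.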

[8] = qHTS assay to identify small molecule antagonists of the vitamin D receptor (VDR) signaling pathway - cell viability counter screen (AID 743225); also: nearly all actives have a fitted effect of over 50% in size
Outline: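 VDR-bla HEK 293T cells, 4 h pre-incubation at 37C, then compound plus 1-alpha,25-dihydroxyvitamin D3 (3 nM final) for 16 h. After the beta-lactamase FRET read, CellTiter-Glo was added to the same wells; luminescence after 30 min at room temperature.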

[9] = qHTS assay to identify small molecule agonists of the NFkB signaling pathway (AID 1159509; active = well fitted curve in the direction sought with a large enough effect in the signal ratio in the repeat runs, not every such curve was filed as active; the % refers to the signal ratio; also: series mostly up to about 61 µM)
Outline: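 After overnight attachment, reporter cells received test compounds, DMSO or positive controls and were incubated 5 hr at 37 C. FRET substrate was then added for 1.5 hr at room temperature before dual-emission fluorescence reading.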

[10] = qHTS assay to identify small molecule agonists of the NFkB signaling pathway - cell viability counter screen (AID 1159515; calls by dose curve; also: nearly all actives have a fitted effect of over 55% in size; also: potency is read from the fitted curve at half-maximal effect)
Outline: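 Viability in NFkB-bla ME-180 cells was measured by CellTiter-Glo luminescence, 30 min room temperature, in wells already treated 5 hr with compounds and read for reporter FRET.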

[11] = qHTS assay to identify small molecule agonists of the endoplasmic reticulum stress response signaling pathway (AID 1159516; active = well fitted activation curve with a large enough effect in the signal ratio in the repeat runs, not every such curve was filed as active; the % refers to the signal ratio)
Outline: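 ER stress element reporter (bla) in HeLa. 1,500 cells/well, overnight attachment; 5 hr compound; 2 hr RT substrate; dual-emission fluorescence.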

[12] = qHTS assay to identify small molecule antagonists of the retinoid-related orphan receptor gamma (ROR-gamma) signaling pathway - cell viability counter screen (AID 1159520); also: nearly all actives have a fitted effect of over 50% in size; also: potency is read from the fitted curve at half-maximal effect
Outline: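 Cytotoxicity was read from cellular ATP (CellTiter-Glo luminescence) after 16 hr at 37 C with 1 uM doxycycline induction. The inducer was added 2 hr after compound transfer to Tet-on ROR gamma CHO cells.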

[13] = biological target: Nuclear receptor ROR-gamma (Homo sapiens) (UniProt P51449); experiment: qHTS assay to identify small molecule antagonists of the retinoid-related orphan receptor gamma (ROR-gamma) signaling pathway (AID 1159521; also: nearly all actives have a fitted effect of over 50% in size; also: potency is read from the fitted curve at half-maximal effect)
Outline: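 Tet-on RORγ CHO cells carrying a ROR response element–luciferase reporter were pretreated with compounds for 2 h, then induced with 1 uM (final) doxycycline hyclate for 16 h at 37 C. Antagonism was read as decreased ONE-Glo luminescence.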

[14] = qHTS assay to identify small molecule agonists of the AP-1 signaling pathway (AID 1159526; calls by dose curve)
[15] = biological target: Vitamin D3 receptor (Homo sapiens) (UniProt P11473); experiment: qHTS assay to identify small molecule antagonists of the vitamin D receptor (VDR) signaling pathway (AID 743223; active = well fitted inhibition curve with a large enough effect in the signal ratio in the repeat runs, not every such curve was filed as active; the % refers to the signal ratio)
Outline: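 VDR-bla cells were plated, incubated 4 h at 37C, then given compound and 1alpha,25-dihydroxyvitamin D3 (3 nM final). After 16 h at 37C, LiveBLAzer B/G FRET substrate was added for 2 h at room temperature and fluorescence read.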

[16] = qHTS assay to identify small molecule agonists of the vitamin D receptor (VDR) signaling pathway - cell viability counter screen (AID 743224)
Outline: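 VDR-bla cell line, quantitative HTS format; 16 h compound incubation (37C, 5% CO2); ATP-based CellTiter-Glo luminescence measured in the reporter assay wells.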

[17] = qHTS assay to identify small molecule agonists of the AP-1 signaling pathway - cell viability counter screen (AID 1159525; calls by dose curve; also: nearly all actives have a fitted effect of over 55% in size)
Outline: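 Luminescent ATP readout (Cell Titer Glo, 30 min RT), normalised to DMSO and tetra n-octyl ammonium bromide controls. Cells were ME-180 AP-1-bla in 0.5% dialyzed FBS Opti-MEM, with a 5 h, 37 °C compound exposure.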

[18] = biological target: Bile acid receptor (Homo sapiens) (UniProt Q96RI1); experiment: qHTS assay to identify small molecule antagonists of the farnesoid-X-receptor (FXR) signaling pathway (AID 743217; active = well fitted inhibition curve with a large enough effect in the signal ratio in the repeat runs, not every such curve was filed as active; the % refers to the signal ratio)
Chain of Bile acid receptor (Homo sapiens) (Q96RI1 whole entry, looked up): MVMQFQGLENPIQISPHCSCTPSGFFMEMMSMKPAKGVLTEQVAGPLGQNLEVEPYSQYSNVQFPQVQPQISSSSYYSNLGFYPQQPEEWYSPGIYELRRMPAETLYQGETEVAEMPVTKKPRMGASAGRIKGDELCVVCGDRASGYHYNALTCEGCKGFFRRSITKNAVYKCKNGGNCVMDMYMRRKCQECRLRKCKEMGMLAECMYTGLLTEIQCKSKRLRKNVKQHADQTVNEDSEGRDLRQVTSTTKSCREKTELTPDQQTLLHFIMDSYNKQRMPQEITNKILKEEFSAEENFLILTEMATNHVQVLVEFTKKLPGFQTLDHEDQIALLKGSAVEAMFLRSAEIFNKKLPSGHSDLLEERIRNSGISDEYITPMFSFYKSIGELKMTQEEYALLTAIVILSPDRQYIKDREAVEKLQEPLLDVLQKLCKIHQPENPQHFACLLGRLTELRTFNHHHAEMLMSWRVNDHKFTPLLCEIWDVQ
Outline: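 Beta-lactamase reporter under UAS control in HEK 293T cells; compound exposure 16 h at 37 °C in the presence of chenodeoxycholic acid (50 uM final); signal from B/G FRET substrate after 2 h at room temperature.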

[19] = biological target: Bile acid receptor (Homo sapiens) (UniProt Q96RI1); experiment: qHTS assay to identify small molecule agonists of the farnesoid-X-receptor (FXR) signaling pathway (AID 743220; active = well fitted activation curve with a large enough effect in the signal ratio in the repeat runs, not every such curve was filed as active; the % refers to the signal ratio)
Outline: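 Beta-lactamase reporter under UAS control in GeneBLAzer FXR HEK 293T cells (5000/well) measured with LiveBLAzer FRET substrate after 2 h at room temperature. Compound exposure lasted 16 h at 37C.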

Row | Structure (SMILES) | Potency [1] | outcome [2] | Potency [3] | Potency [4] | Potency [5] | Potency [6] | outcome [7] | Potency [8] | outcome [9] | Potency [10] | Potency [11] | Potency [12] | Potency [13] | outcome [14] | outcome [15] | Potency [16] | Potency [17] | outcome [18] | Potency [19]
1 | CC1CCCO1 (stereo not given) | inactive | inactive | inactive | inactive | inactive | inactive | inactive | inactive | inactive | inactive | inactive | inactive | inactive | inactive |  |  |  |  | 
2 | CCOc1ncc(F)c(=O)[nH]1 |  |  | inactive |  | inactive | inactive | inactive | inactive | inactive | inactive | inactive | inactive |  | inactive | inactive | inactive | inactive |  | 
3 | Cc1c[nH]c2ccccc12 |  | inactive | inactive | inactive | inactive | inactive |  | inactive | inactive | inactive | inactive | inactive | inactive | inactive |  |  |  |  | 
4 | O=C(O)c1cc(Cl)cc(Cl)c1O | inactive |  | inactive | inactive |  |  | inactive | inactive | inactive | inactive | inactive | inactive |  | inactive | inactive | inactive |  |  | 
5 | C1CCCCC1 | inactive | inactive | inactive | inactive | inactive | inactive |  | inactive | inactive | inactive | inactive | inactive |  | inactive |  |  | inactive | inactive | inactive
6 | O=C(NC(Cc1cc(=O)[nH]c2ccccc12)C(=O)O)c1ccc(Cl)cc1 (stereo not given) | inactive |  | inactive |  | inactive | inactive | inactive | inactive | inactive | inactive | inactive | inactive | inactive | inactive |  | inactive |  |  | 
7 | CCN(CC)CC(=O)Nc1c(C)cccc1C(=O)OC |  | inactive | inactive | inactive |  | inactive | inactive | inactive | inactive | inactive | inactive |  | inactive | inactive | inactive | inactive | inactive |  | 
8 | COC(=O)C1=C(C)NC(C)=C(C(=O)OC(C)(C)CN(C)CCC(c2ccccc2)c2ccccc2)C1c1cccc([N+](=O)[O-])c1 (stereo not given) | inactive | inactive | inactive | inactive | inactive |  | inactive | inactive | inactive | inactive | inactive |  | 11.9 µM (active) | inactive | inactive |  | inactive |  | 
9 | Cc1c(C2(c3cc(Br)c(O)c(Br)c3C)OS(=O)(=O)c3ccccc32)cc(Br)c(O)c1Br |  |  | inactive |  | 16.9 µM (active) | 16.9 µM (active) |  | inactive | inactive | 37.7 µM (active) | inactive | 3.74 µM (active) | 5.93 µM (active) | inactive | inactive | inactive |  | inactive | inactive
10 | CC(C)COC(=O)COc1cc(Cl)c(Cl)cc1Cl | inactive | inactive | inactive | inactive | inactive | inactive |  | inactive | inactive | inactive | inactive | inactive | inactive | inactive |  | inactive |  |  | 
11 | Nc1ccc(F)cc1 | inactive | inactive | inactive |  | inactive | inactive | inactive | inactive | inactive | inactive | inactive | inactive | inactive | inactive | inactive | inactive |  |  | 
12 | CC(C)CC(O)CC(C)C | inactive |  | inactive |  | inactive | inactive | inactive | inactive | inactive | inactive | inactive |  | inactive | inactive | inactive | inactive | inactive |  | 
13 | COC(CC(C)CCCC(C)(C)O)OC (stereo not given) | inactive | inactive | inactive | inactive | inactive | inactive | inactive | inactive | inactive | inactive | inactive |  | inactive | inactive |  | inactive | inactive |  | 
14 | Cc1cc(CCCOc2c(C)cc(-c3noc(C(F)(F)F)n3)cc2C)on1 | inactive |  | inactive |  | inactive | inactive | inactive | inactive | inactive | inactive | inactive |  | inactive |  | inactive | inactive | inactive |  | 
15 | CNC1CCCN(c2c(F)cc3c(=O)c(C(=O)O)cn(C4CC4)c3c2OC)C1 (stereo not given) |  |  | inactive |  | inactive | inactive | inactive | inactive | inactive | inactive | inactive |  | inactive | inactive | inactive |  | inactive | inactive | inactive
16 | O=C(/C=C/c1ccc([N+](=O)[O-])cc1)c1ccccc1 |  | inactive |  | inactive | inactive | inactive | inactive | inactive | inactive | inactive | inactive | inactive | inactive |  |  | inactive | inactive |  | 
17 | O=C(c1ccccc1)c1ccc(O)cc1 | inactive | inactive |  | inactive | inactive | inactive | inactive | inactive | inactive | inactive | inactive | inactive | inactive | inactive |  | inactive |  | inactive | inactive
18 | O=C(c1ccccc1)C1CCC1 | inactive | inactive | inactive |  | inactive | inactive | inactive | inactive | inactive | inactive | inactive |  | inactive | inactive | inactive | inactive | inactive |  | 
